This is an account of results in paper PMC4336329 (PLoS ONE, 2015).

Hit rate of the full screen: of about 310,000 compounds, about 14,000 (4.5%) showed an effect of 50% or more. Effects have a minus sign here. The entries come from a sample that favours strong results as a whole.
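Also: peak tail current of the secondary pulse compared with the same well before compound.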

Sequence of human ether-à-go-go-related gene (hERG) potassium channel (Q12809 whole entry, looked up): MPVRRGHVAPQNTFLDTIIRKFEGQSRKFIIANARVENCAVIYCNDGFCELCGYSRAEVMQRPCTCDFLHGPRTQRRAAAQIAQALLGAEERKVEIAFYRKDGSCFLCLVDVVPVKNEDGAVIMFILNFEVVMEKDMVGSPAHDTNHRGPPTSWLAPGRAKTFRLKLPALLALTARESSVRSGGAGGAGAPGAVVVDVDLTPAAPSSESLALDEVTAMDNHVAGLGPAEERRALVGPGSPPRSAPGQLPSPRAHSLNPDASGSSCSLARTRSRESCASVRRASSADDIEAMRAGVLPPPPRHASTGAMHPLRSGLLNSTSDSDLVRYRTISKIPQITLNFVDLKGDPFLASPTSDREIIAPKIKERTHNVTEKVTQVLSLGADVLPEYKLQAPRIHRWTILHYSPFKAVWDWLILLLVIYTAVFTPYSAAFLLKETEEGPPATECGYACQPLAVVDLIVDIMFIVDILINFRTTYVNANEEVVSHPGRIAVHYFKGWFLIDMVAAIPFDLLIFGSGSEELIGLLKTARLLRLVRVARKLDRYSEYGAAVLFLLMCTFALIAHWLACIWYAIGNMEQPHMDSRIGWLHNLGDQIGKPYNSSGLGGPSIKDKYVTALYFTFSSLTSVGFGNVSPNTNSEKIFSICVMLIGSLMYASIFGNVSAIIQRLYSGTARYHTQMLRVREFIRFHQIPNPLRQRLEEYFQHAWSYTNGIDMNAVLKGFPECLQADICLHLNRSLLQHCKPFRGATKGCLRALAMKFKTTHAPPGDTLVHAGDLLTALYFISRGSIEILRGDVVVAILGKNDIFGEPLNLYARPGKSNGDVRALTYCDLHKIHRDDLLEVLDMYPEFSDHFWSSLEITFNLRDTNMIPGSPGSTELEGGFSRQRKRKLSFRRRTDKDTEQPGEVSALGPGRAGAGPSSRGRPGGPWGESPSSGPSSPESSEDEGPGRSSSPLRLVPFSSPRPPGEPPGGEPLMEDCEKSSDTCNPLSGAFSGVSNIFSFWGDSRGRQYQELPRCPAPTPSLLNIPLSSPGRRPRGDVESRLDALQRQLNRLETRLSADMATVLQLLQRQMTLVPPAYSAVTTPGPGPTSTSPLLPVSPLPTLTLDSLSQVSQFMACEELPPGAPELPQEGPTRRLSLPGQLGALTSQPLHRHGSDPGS

This experiment concerns the target human ether-à-go-go-related gene (hERG) potassium channel (human, UniProt Q12809). The experiment can be described thus: primary screen, population patch clamp on CHO cells stably expressing hERG; higher = less effect of the substance.
Consider `CCOC(=O)C1(Cc2cccc(OC)c2)CCCN(C(=O)c2cc(C)oc2C)C1` (centres unmarked), for which the “hERG current change (%, negative = inhibition) at 10uM” value amounted to -6.37%. Under `O=C(CNC(=O)c1ccccc1)OCc1ccc([N+](=O)[O-])cc1` stands -33.9%; under `CCn1c(CC(=O)Nc2ccccc2F)nnc1SCC(=O)N1CCN(c2ccccc2)CC1`, 1.15%; under `CCOc1ccccc1NC(=O)c1cc(CC(C)C)oc1C`, -0.536%. With `CCCCCCCCn1c(=O)c(C(=O)OC)c(N)c2ccccc21`, the “hERG current change (%, negative = inhibition) at 10uM” value amounted to 3.02%. With `CCOC(=O)C(=O)N1CCN(c2cc3c(cc2[N+](=O)[O-])n(C)c(=O)n3C)CC1`, the “hERG current change (%, negative = inhibition) at 10uM” value is listed as -24.2%.

`COc1ccc(NC(=O)C(Sc2nnc3ccccn23)c2ccccc2)cc1Cl` (centres unmarked): the “hERG current change (%, negative = inhibition) at 10uM” value came to -1.62%. With `O=C(Nc1ccc(F)cc1)N(CCCN1CCOCC1)Cc1cc2cc3c(cc2[nH]c1=O)OCCO3`, the “hERG current change (%, negative = inhibition) at 10uM” value came to -25.1%.

For the compound `CCOc1cccc(-c2nn3c(-c4ccco4)nnc3s2)c1`, the “hERG current change (%, negative = inhibition) at 10uM” value turned out to be -49.4%. `Cc1ccc(OCC(=O)N2CCN(C(=O)c3ccc([N+](=O)[O-])cc3)CC2)cc1`: the “hERG current change (%, negative = inhibition) at 10uM” value is recorded as -83.4%.

As to `O=C(CC1C(=O)NCCN1Cc1ccc(F)cc1)NCCN1CCCc2ccccc21` (centres unmarked), the “hERG current change (%, negative = inhibition) at 10uM” value is given as -66.1%. Turning to `COc1ccc(Cl)cc1NC(=O)NCC1CCN(Cc2ccccc2F)CC1`, the “hERG current change (%, negative = inhibition) at 10uM” value is -37.7%. Consider `Cc1noc(C)c1COC(=O)COc1ccc(C#N)cc1`, for which the “hERG current change (%, negative = inhibition) at 10uM” value was 2.8%.

In the case of `COc1cccc(CN2CCN(C3CSCCSC3)CC2CCO)c1` (centres unmarked), the “hERG current change (%, negative = inhibition) at 10uM” value is recorded as -13%. Next, `S=c1oc(-c2ccncc2)nn1CCc1ccncc1`: 13%; `Cc1cccc(NC(=O)CSCC(=O)N2CCN(Cc3ccc4c(c3)OCO4)CC2)c1`: -23.3%; `Cc1ccc2nc(NC(=O)c3ccc(Br)o3)sc2c1`: 20.6%.

For the compound `Cc1cc(Br)ccc1OCCCCN1CCC(C)CC1.O=C(O)C(=O)O`, the “hERG current change (%, negative = inhibition) at 10uM” value was -67.9%. Next, `OCc1nc2ccccc2n1CCCCOc1ccccc1`: 0.828%; `O=C(NCCc1cn2ccccc2n1)c1ccc(Br)o1`: -28.9%; `OCCC1CN(Cc2ccc(F)cc2)CCN1CCc1ccccc1` (centres unmarked): -74.2%.

Regarding `COc1ccc(OCC(=O)Nc2cc(-c3nn4c(C)nnc4s3)ccc2C)cc1`, the “hERG current change (%, negative = inhibition) at 10uM” value is -4.85%. Next, `COc1ccccc1Oc1ccc2c(c1)C(=O)N(c1ccccc1)C2=O`: -3.59%; `CCN1CCN(CC2COc3ccccc3O2)CC1.Cl` (centres unmarked): -4.7%; `CN(C(=O)c1ccc(OC2CCN(CCc3ccccc3)CC2)cc1)C1CCCCC1`: -63.5%. For `CCN1C(=O)N(c2ccc(Cl)cc2)C(C)=CC1(C)C`, the “hERG current change (%, negative = inhibition) at 10uM” value amounted to 6.6%.

With `Cc1ccc([N+](=O)[O-])c(OCCN2CCCCCC2)c1.O=C(O)C(=O)O`, the “hERG current change (%, negative = inhibition) at 10uM” value was determined as -34%. Under `CC1=C(C(=O)OCc2ccccc2)C(c2ccc(-c3ccccc3)cc2)NC(=O)N1CCCCCC(=O)O` (centres unmarked) stands -2.3%; under `CCOC(=O)CN(C(=O)CSc1nnc(Cc2ccccc2)n1-c1ccc(C)cc1)c1ccccc1`, -59.2%. Next, `COc1ccc(NC(=O)CSc2nc3ccccc3c(=O)n2Cc2cccs2)c(OC)c1`: -6.23%; `CN(C)CCN(C(=O)c1cc(Cl)sc1Cl)c1nc2ccc(F)cc2s1.Cl`: -67.3%; `COc1ccc(CCNc2ccc(C(CC(N)=O)NC(=O)Cc3ccc(Br)cc3)cc2[N+](=O)[O-])cc1` (centres unmarked): 4.07%. Take `COc1ccc(NC(=O)CCCCCN2C(=O)CCC2=O)cc1Cl`: the “hERG current change (%, negative = inhibition) at 10uM” value is given as -2.22%. Next, `COc1ccccc1NC(=O)NCC(=O)Nc1c(C)cccc1C`: 30.5%.

Regarding `Cc1cc2c(C)nc(Cc3ccccc3)nc2o1`, the “hERG current change (%, negative = inhibition) at 10uM” value was 14.7%.

On to `O=C(CC1C(=O)NCCN1CC1CCCCC1)NCCc1ccc(F)cc1` (centres unmarked), for which the “hERG current change (%, negative = inhibition) at 10uM” value was -51.6%. Next, `CSc1nc(C(=O)N2CCc3c([nH]c4ccccc34)C2c2ccccn2)cs1` (centres unmarked): -4.85%; `COc1cc(/C=C/C(=O)Nc2ccc(C)cc2)cc(OC)c1OC`: -2.49%.

Turning to `Cc1ccc(C(=O)NCCn2cc(SCC(=O)Nc3nnc(C)s3)c3ccccc32)cc1`, the “hERG current change (%, negative = inhibition) at 10uM” value was -3.05%.

As for `Cc1ccc(S(=O)(=O)N2CCOCC2)cc1C(=O)NCc1ccccn1`, the “hERG current change (%, negative = inhibition) at 10uM” value is recorded as -0.76%. Next, `Cc1cccc(CCNc2nc3ccc(C)cc3n3cnnc23)c1`: 17.3%.

`COc1ccc(NC(=S)N(CCO)Cc2ccccc2)cc1`: the “hERG current change (%, negative = inhibition) at 10uM” value was 2.34%. For the compound `Cc1cc(C)c(OCCCCCNCCO)c(C)c1`, the “hERG current change (%, negative = inhibition) at 10uM” value was -5.77%. Next, `Cc1ccc(-c2c(C(=O)NCc3ccc(F)cc3)oc(=O)c3ccccc23)cc1`: -13%.
